About 7,900 targets were measured; listed, in parts, are those with a hit and a random draw of the rest. About 0.6% of all pairs of compound and target were hits. A number with no mark means an inactive call.
Key:
Experiment in all cases: log2 fold change, soluble protein after heating vs DMSO (PISA); higher = thermal stabilisation; K562 cells, 10 uM, 30 min; active = over 0.2 and 3.5 SD of the protein, either way, in both replicates (recomputed)
[1] = compound: CC1=C(C=C(C=C1)NC(=O)C2=CC(=CC=C2)C(C)(C)C#N)NC3=CC4=C(C=C3)N=CN(C4=O)C
Summary of the method: (§1)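 K562 cells at 2×10^6 cells/mL were given 10 μM compound for 30 min. Aliquots then went through 3 min of heating across 48°C-58°C, were pooled, and were extracted in PBS with 0.5% NP-40 at 4°C, and the supernatant after 21,000xg for 90 min was quantified by TMTpro 16plex LC-MS/MS with channel sums equalised. Thermal stability relative to control samples, from duplicates, is given as log2 fold change.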

[2] = compound: CC1=C(C=C(C=C1)NC(=O)C2=CC(=CC=C2)N(C)C)NC(=O)C3=CC=C(C=C3)O
Summary of the method: as §1

[3] = compound: CC1=CC=C(C=C1)SC2=C3C=C(SC3=CN=C2)C(=O)N
Summary of the method: as §1

[4] = compound: CC1=NC(=CC=C1)C2=C(N=C(N2)C(C)(C)C)C3=CC4=NC=CN=C4C=C3
Summary of the method: as §1

[5] = compound: CCCCN(Cc1ccc(C(=O)NO)cc1)C(=O)Nc1ccccc1 [Nexturastat A]
Summary of the method: as §1

[6] = compound: CCCS(=O)(=O)Nc1ccc(F)c(C(=O)c2c[nH]c3ncc(-c4ccc(Cl)cc4)cc23)c1F [vemurafenib]
Summary of the method: as §1

[7] = compound: CCCS(=O)(=O)Nc1ccc(F)c(C(=O)c2c[nH]c3ncc(Cl)cc23)c1F
Summary of the method: as §1

[8] = compound: CCCc1cc(C)[nH]c(=O)c1CNC(=O)c1cc(-c2ccnc(N3CCN(C)CC3)c2)cc2c1cnn2C(C)C
Summary of the method: as §1

[9] = compound: CCN(CC)Cc1ccc2cc(COC(=O)Nc3ccc(C(=O)NO)cc3)ccc2c1 [givinostat]
Summary of the method: as §1

[10] = compound: CCN(CCCOc1ccc2c(Nc3cc(CC(=O)Nc4cccc(F)c4)[nH]n3)ncnc2c1)CCOP(=O)(O)O [barasertib]
Summary of the method: as §1

UniProt Q08170, sequence (Q08170 whole entry, looked up): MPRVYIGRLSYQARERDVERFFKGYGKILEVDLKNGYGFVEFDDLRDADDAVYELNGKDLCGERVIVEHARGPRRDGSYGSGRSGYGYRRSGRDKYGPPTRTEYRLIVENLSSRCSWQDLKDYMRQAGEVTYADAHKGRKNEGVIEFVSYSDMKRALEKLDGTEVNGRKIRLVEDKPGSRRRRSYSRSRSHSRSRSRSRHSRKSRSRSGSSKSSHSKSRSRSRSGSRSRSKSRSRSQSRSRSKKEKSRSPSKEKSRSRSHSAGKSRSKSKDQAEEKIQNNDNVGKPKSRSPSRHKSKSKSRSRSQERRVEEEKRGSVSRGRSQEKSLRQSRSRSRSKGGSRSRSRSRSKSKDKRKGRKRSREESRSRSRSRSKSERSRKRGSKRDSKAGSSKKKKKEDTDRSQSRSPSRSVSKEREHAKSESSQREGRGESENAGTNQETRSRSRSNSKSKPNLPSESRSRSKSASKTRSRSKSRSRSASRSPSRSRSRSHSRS
UniProt Q01082, sequence (Q01082 whole entry, looked up): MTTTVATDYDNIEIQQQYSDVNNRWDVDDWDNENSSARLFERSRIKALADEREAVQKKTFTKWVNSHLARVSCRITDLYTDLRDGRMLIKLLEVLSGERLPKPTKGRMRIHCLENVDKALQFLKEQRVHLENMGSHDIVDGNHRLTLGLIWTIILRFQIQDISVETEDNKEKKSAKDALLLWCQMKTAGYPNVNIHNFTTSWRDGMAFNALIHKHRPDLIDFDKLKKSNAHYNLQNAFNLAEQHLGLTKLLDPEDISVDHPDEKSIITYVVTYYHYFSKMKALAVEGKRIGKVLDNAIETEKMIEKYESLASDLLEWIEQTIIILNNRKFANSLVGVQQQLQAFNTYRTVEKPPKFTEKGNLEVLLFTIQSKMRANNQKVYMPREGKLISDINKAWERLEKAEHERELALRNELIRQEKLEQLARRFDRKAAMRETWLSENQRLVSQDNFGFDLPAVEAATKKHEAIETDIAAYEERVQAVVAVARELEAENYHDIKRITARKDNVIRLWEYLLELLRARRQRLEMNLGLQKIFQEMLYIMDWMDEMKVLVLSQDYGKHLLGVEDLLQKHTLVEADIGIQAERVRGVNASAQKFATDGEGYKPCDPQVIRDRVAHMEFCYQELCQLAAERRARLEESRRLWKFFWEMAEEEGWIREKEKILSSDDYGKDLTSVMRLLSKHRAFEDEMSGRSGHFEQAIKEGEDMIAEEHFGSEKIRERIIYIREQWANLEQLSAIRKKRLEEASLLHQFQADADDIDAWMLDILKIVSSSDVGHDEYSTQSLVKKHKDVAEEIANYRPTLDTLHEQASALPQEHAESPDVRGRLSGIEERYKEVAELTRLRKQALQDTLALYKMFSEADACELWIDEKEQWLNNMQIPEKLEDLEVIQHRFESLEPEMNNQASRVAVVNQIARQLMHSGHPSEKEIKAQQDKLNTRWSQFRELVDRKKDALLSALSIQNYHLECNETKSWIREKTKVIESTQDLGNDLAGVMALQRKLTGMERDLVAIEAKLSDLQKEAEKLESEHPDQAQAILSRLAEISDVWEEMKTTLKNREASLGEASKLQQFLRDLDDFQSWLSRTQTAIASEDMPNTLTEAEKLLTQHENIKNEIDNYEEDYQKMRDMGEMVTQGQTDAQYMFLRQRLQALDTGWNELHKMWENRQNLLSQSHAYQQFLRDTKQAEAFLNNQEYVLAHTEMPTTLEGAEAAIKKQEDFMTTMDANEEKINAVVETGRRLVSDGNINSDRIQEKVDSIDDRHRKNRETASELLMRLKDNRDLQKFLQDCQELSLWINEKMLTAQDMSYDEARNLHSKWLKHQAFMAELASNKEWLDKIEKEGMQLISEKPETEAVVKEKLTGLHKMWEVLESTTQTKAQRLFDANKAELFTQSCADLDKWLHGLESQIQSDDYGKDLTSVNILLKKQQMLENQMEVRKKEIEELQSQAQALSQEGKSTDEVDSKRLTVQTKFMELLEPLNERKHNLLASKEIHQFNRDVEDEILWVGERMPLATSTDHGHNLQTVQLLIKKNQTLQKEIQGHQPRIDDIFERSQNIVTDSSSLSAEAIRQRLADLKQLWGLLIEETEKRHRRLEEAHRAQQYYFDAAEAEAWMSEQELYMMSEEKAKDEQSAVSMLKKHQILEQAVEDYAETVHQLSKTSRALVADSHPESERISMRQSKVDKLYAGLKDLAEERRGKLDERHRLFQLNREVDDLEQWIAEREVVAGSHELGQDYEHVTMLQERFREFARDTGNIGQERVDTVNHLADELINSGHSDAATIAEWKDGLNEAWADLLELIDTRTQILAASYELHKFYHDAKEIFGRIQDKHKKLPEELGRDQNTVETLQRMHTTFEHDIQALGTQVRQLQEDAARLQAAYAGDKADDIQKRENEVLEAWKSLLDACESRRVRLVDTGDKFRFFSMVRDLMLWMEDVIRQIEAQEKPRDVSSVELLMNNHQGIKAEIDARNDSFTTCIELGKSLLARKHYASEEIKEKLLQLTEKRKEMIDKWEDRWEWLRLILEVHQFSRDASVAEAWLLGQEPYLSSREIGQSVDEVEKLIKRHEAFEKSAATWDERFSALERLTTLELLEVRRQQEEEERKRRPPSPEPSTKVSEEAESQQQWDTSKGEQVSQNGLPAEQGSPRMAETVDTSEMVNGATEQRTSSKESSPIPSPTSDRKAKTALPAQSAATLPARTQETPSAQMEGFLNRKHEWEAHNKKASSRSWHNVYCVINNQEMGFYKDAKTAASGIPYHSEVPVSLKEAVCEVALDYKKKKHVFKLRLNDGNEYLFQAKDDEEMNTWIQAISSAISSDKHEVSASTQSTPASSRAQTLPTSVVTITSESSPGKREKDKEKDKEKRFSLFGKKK
UniProt Q16629, sequence (Q16629 whole entry, looked up): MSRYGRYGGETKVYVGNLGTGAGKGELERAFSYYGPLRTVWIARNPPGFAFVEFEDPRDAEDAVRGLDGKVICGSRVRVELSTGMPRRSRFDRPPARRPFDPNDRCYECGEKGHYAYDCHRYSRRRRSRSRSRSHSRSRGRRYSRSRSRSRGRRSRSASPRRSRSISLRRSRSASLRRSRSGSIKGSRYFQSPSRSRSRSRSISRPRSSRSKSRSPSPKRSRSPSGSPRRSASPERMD
UniProt P42229, sequence (P42229 whole entry, looked up): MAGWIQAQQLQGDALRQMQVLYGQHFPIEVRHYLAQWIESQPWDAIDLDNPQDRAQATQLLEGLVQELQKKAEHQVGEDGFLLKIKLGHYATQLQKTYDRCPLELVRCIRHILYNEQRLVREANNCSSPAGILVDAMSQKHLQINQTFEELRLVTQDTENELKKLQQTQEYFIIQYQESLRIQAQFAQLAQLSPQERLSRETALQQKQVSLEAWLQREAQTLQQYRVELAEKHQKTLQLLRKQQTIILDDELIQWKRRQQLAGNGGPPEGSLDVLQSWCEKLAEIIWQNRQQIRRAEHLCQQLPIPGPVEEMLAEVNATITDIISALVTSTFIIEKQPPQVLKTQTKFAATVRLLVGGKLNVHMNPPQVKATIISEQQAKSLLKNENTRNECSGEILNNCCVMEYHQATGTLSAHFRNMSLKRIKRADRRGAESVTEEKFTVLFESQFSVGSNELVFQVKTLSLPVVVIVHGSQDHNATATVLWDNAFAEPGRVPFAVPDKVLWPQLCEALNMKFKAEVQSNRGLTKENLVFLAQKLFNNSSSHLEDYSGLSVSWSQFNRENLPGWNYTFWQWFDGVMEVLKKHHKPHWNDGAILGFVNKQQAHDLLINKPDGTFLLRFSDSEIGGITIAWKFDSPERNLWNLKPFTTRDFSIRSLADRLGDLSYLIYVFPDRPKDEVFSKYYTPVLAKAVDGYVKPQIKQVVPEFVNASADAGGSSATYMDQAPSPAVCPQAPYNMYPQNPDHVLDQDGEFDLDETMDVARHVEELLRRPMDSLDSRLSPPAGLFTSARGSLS
UniProt Q15208, sequence (Q15208 whole entry, looked up): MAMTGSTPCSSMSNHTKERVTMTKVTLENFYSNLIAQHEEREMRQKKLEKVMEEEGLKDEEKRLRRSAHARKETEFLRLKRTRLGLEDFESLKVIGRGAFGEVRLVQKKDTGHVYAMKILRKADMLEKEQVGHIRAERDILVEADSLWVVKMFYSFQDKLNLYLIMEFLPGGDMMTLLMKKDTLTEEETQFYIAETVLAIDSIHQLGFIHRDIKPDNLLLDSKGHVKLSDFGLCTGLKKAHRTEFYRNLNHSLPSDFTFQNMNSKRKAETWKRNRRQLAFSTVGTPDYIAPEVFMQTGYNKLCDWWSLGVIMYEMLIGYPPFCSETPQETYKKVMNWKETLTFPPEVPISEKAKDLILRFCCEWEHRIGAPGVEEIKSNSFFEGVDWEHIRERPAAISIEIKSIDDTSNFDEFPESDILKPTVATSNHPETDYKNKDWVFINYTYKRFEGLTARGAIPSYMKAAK
UniProt O60749, sequence (O60749 whole entry, looked up): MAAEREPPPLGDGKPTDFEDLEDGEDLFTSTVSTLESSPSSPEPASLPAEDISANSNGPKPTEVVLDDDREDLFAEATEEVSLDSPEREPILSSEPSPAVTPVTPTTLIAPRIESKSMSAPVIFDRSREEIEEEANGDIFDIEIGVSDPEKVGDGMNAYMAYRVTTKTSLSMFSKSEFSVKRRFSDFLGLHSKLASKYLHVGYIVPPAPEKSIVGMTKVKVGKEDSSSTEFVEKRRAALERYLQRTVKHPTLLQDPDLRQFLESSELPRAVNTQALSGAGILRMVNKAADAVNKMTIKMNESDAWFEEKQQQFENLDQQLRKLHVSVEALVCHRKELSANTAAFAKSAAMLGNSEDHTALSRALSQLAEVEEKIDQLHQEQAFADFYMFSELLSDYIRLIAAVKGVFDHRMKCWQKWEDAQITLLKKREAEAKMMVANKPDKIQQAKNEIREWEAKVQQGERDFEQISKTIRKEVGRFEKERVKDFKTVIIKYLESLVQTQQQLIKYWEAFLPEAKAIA
UniProt P84103, sequence (P84103 whole entry, looked up): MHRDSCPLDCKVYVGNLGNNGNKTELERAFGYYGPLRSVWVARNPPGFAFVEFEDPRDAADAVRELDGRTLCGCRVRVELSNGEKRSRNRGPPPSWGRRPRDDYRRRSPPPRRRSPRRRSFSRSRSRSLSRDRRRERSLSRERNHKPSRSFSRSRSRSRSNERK

| Target | log2 fold change [1] | log2 fold change [2] | log2 fold change [3] | log2 fold change [4] | log2 fold change [5] | log2 fold change [6] | log2 fold change [7] | log2 fold change [8] | log2 fold change [9] | log2 fold change [10] |
| --- | --- | --- | --- | --- | --- | --- | --- | --- | --- | --- |
| SRSF7 (UniProt Q16629) | 0 | 0.025 | -0.115 | -0.112 | 0.193 | -0.043 | -0.088 | 0.114 | 0.059 | -0.105 |
| TECR (UniProt Q9NZ01) | -0.017 | -0.034 | 0.031 | 0.069 | -0.043 | 0.021 | 0.113 | -0.084 | 0.011 | 0.007 |
| SLC25A38 (UniProt Q96DW6) | 0.075 | -0.011 | -0.047 | 0.076 | -0.012 | -0.059 | -0.019 | -0.145 | -0.004 | 0.014 |
| STX7 (UniProt O15400) | -0.003 | 0.025 | -0.002 | 0.055 | -0.023 | -0.036 | 0 | 0 | -0.002 | -0.02 |
| STARD3NL (UniProt O95772) | 0.01 | -0.002 | 0.056 | 0.076 | -0.12 | 0.02 | 0.048 | -0.021 | 0.009 | -0.027 |
| STRN (UniProt O43815) | -0.019 | -0.046 | 0.019 | -0.024 | 0.001 | 0.073 | 0.035 | -0.038 | 0.002 | 0.045 |
| SNRNP40 (UniProt Q96DI7) | 0.01 | 0.001 | -0.06 | -0.023 | 0 | -0.027 | -0.046 | -0.037 | -0.035 | -0.04 |
| TERF2IP (UniProt Q9NYB0) | -0.023 | -0.012 | 0.02 | 0.013 | 0.057 | 0.184 | 0.001 | -0.017 | -0.009 | 0.021 |
| SRSF3 (UniProt P84103) | -0.019 | 0.047 | -0.208 | -0.103 | 0.124 | -0.064 | -0.173 | 0.047 | -0.029 | -0.093 |
| STK38 (UniProt Q15208) | 0.099 | -0.054 | 0.013 | 0.004 | -0.062 | 0.091 | 0.12 | 0.049 | 0.048 | 0.022 |
| STX17 (UniProt P56962) | -0.036 | -0.064 | -0.023 | 0.039 | 0.126 | 0.12 | 0.12 | -0.07 | 0.152 | 0.011 |
| TAF9 (UniProt Q16594) | 0.125 | -0.007 | -0.092 | 0.018 | 0 | -0.017 | -0.097 | 0.02 | 0.019 | -0.019 |
| SRSF4 (UniProt Q08170) | 0.042 | -0.001 | -0.067 | -0.032 | 0.074 | -0.027 | 0.017 | 0.224 | 0.052 | -0.064 |
| SNX5 (UniProt Q9Y5X3) | 0.001 | 0.015 | 0.009 | 0.039 | -0.074 | 0.009 | 0.035 | -0.031 | 0.013 | 0.04 |
| SORT1 (UniProt Q99523) | -0.042 | 0.013 | -0.006 | -0.012 | -0.038 | -0.003 | -0.008 | -0.072 | -0.003 | 0.015 |
| SNX6 (UniProt Q9UNH7) | -0.04 | -0.016 | 0.019 | 0.021 | -0.025 | -0.003 | 0.076 | 0.006 | 0.077 | 0.079 |
| STAT5A (UniProt P42229) | -0.033 | -0.113 | 0.072 | 0.011 | -0.009 | 0.067 | 0.067 | 0.141 | 0.156 | 0.096 |
| SURF2 (UniProt Q15527) | 0.022 | -0.007 | 0.035 | -0.027 | 0.033 | -0.037 | -0.002 | -0.029 | 0.013 | 0.035 |
| TBC1D9B (UniProt Q66K14) | -0.028 | 0.116 | 0.05 | -0.032 | 0.361 (active) | 0.095 | 0.048 | -0.189 | 0.002 | 0.04 |
| SLC30A10 (UniProt Q6XR72) | 0.028 | -0.102 | 0.131 | 0.001 | -0.545 (active) | -0.031 | -0.073 | -0.086 | -0.002 | -0.025 |
| TLK2 isoform 2 (UniProt Q86UE8) | -0.003 | -0.015 | -0.013 | 0.02 | -0.072 | -0.029 | 0.03 | -0.036 | 0.099 | -0.006 |
| SNX2 (UniProt O60749) | 0.009 | -0.022 | 0.02 | 0.012 | 0.021 | 0.013 | 0.052 | -0.036 | 0.073 | 0.037 |
| SMPD4 isoform 4 (UniProt Q9NXE4) | 0.022 | -0.011 | 0.075 | 0.112 | 0.075 | 0.02 | 0.058 | -0.034 | 0.066 | 0.13 |
| SMG1 (UniProt Q96Q15) | -0.068 | -0.048 | 0.031 | 0.012 | 0.045 | 0.029 | 0.077 | -0.096 | 0.05 | 0.075 |
| SPTBN1 (UniProt Q01082) | 0.018 | 0.02 | 0.004 | -0.036 | 0.088 | 0.058 | 0.006 | 0.051 | 0.049 | 0.019 |
| TBK1 (UniProt Q9UHD2) | -0.018 | -0.03 | 0.019 | -0.007 | 0.163 | -0.012 | 0.089 | 0.083 | 0.065 | 0.028 |
| TEX264 (UniProt Q9Y6I9) | 0.053 | -0.016 | -0.008 | 0.013 | 0.023 | -0.002 | -0.049 | 0.014 | 0.317 | 0.032 |
| TELO2 (UniProt Q9Y4R8) | 0.04 | -0.026 | 0.028 | -0.057 | 0.143 | 0.12 | 0.089 | 0.014 | 0.084 | 0.05 |
| SLIRP (UniProt Q9GZT3) | 0.175 | 0.008 | -0.035 | 0.039 | 0.286 | 0.028 | -0.031 | 0.214 | 0.113 | 0.019 |
| TLK1 (UniProt Q9UKI8) | 0.062 | -0.009 | 0.018 | 0.011 | 0.012 | 0.008 | 0.019 | -0.053 | 0.078 | 0.079 |
